Data on eight molecules can be found in PubChem BioAssay (NCI).

Some test systems named below: DU-145 prostate; K-562 leukemia; MALME-3M melanoma; MDA-MB-231 breast; RXF 393 renal; SF-268 CNS; SF-295 CNS; SF-539 CNS; UACC-257 melanoma; M14 melanoma; HCT-15 colon; HT29 colon; SNB-75 CNS; SNB-19 CNS; U251 CNS; PC-3 prostate; SK-MEL-5 melanoma; UACC-62 melanoma; LOX IMVI melanoma; SK-MEL-28 melanoma.
Holding throughout (test): NCI-60 one-dose screen, 48 h (100 = growth as untreated, 0 = no growth, -100 = all killed)
Settings in all cases: 10 µM unless noted

The panel holds about 83,000 compounds, 20% with a hit somewhere; the sample as a whole holds those more often.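 Negative percent growth values reflect cell death: -40 means 40% of the cells present at the start died, and -100 means all died.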 A number with no mark means an inactive call. Active and inactive are the calls of the source. The calls were made as follows: active = growth percent below 10; inactive = the rest.

As to `NCCCNc1nc2ccccc2c2c(=O)c3cc(F)cc(F)c3sc12`, the growth with DU-145 prostate was 73.4%; in the test on K-562 leukemia, -42.9% (active); in the test with MALME-3M melanoma, 73.6%; in the test with MDA-MB-231 breast, 18.2%; in the test on RXF 393 renal it was 63.6%; in the test with SF-268 CNS, 81.7%. Also, the growth is 105% in the test with SF-295 CNS; -92.3% (active) in the test with SF-539 CNS; 100% with UACC-257 melanoma; -85.2% (active) in the test with M14 melanoma; 77% in the test with HCT-15 colon; -49.7% (active) in the test on HT29 colon. For the same molecule, the growth in the test on SNB-75 CNS was 74.7%; in the test with SNB-19 CNS, 87.1%; with U251 CNS, -69.2% (active); with PC-3 prostate, 73.8%; in the test on SK-MEL-5 melanoma it was 92.3%; in the test with UACC-62 melanoma it was 103%. Also, the growth was 60% with LOX IMVI melanoma and -87.1% (active) with SK-MEL-28 melanoma.
With `COc1cc(C)c(Cc2cnc(N)nc2N)cc1OC`, the growth is 120% in the test with DU-145 prostate; 110% in the test with K-562 leukemia; 99.3% with MALME-3M melanoma; 109% in the test with MDA-MB-231 breast; 123% with RXF 393 renal; 108% with SF-268 CNS. The growth with SF-295 CNS is 103%; in the test on SF-539 CNS it was 98.6%; in the test with UACC-257 melanoma, 111%; with M14 melanoma, 105%; in the test on HCT-15 colon, 113%; in the test on HT29 colon, 109%. The growth in the test on SNB-75 CNS was 104%; in the test with SNB-19 CNS, 98.9%; with U251 CNS, 97.7%; in the test on PC-3 prostate, 94.3%; in the test on SK-MEL-5 melanoma, 105%; in the test on UACC-62 melanoma it was 99.5%. In addition, the growth was 94.9% in the test with LOX IMVI melanoma and 118% in the test on SK-MEL-28 melanoma.
`COc1cc(/C=N/NC(=O)c2ccc(C)nc2)cc(OC)c1OC`: the growth was 114% in the test on DU-145 prostate; 52.2% in the test with K-562 leukemia; 97.3% in the test on MALME-3M melanoma; 107% in the test with MDA-MB-231 breast; 90% in the test with RXF 393 renal; 104% in the test with SF-268 CNS. In addition, the growth in the test on SF-295 CNS is 97.4%; in the test on SF-539 CNS it was 97.6%; in the test on UACC-257 melanoma, 74.3%; with M14 melanoma, 108%; in the test on HCT-15 colon it was 97.2%; in the test on HT29 colon, 103%. For the same molecule, the growth in the test with SNB-75 CNS is 79.4%; in the test on SNB-19 CNS, 108%; in the test with U251 CNS it was 102%; with PC-3 prostate, 98.1%; with SK-MEL-5 melanoma, 96.3%; in the test with UACC-62 melanoma, 86.7%. Further, the growth is 94.8% in the test on LOX IMVI melanoma and 117% in the test on SK-MEL-28 melanoma.
Turning to `O=c1ccc(N=Nc2ccccc2)ccc1Cl`, the growth was 93.2% in the test with DU-145 prostate; 0.344% (active) in the test with K-562 leukemia; 55% in the test on MALME-3M melanoma; -1.83% (active) in the test on MDA-MB-231 breast; 6.49% (active) in the test with RXF 393 renal; 92.5% with SF-268 CNS. The growth was 69.6% in the test with SF-295 CNS; 45.8% with SF-539 CNS; 74.6% with UACC-257 melanoma; 46.6% in the test on M14 melanoma; 2.07% (active) in the test with HCT-15 colon; 27.5% in the test on HT29 colon. The growth with SNB-75 CNS is 74.5%; with SNB-19 CNS, 81.8%; with U251 CNS it was 54.4%; with PC-3 prostate, 56.2%; in the test on SK-MEL-5 melanoma it was 55.5%; in the test with UACC-62 melanoma, 55.7%. Besides, the growth with LOX IMVI melanoma was -77.1% (active); in the test with SK-MEL-28 melanoma it was 92.5%.
`O=C(Nc1ccc(I)cc1F)c1cc(I)ccc1O`: the growth in the test on DU-145 prostate was 21.2%; in the test on K-562 leukemia it was 7.64% (active); in the test on MALME-3M melanoma, -26.9% (active); in the test with MDA-MB-231 breast it was -34.7% (active); in the test on RXF 393 renal, -9.34% (active); in the test with SF-268 CNS it was 13.6%. The growth in the test with SF-295 CNS was -34% (active); with SF-539 CNS, 9.88% (active); in the test with UACC-257 melanoma, -17% (active); in the test on M14 melanoma it was 5.74% (active); in the test with HCT-15 colon, 4.84% (active); with HT29 colon, 78.7%. Moreover, the growth in the test with SNB-75 CNS was 1.71% (active); in the test on SNB-19 CNS, 17.5%; in the test on U251 CNS, 16.1%; in the test on PC-3 prostate, 7.79% (active); with SK-MEL-5 melanoma, -95.8% (active); in the test on UACC-62 melanoma, -24.1% (active). Further, the figures for the growth in the test with LOX IMVI melanoma and in the test on SK-MEL-28 melanoma were 8.01% (active) and 5.11% (active), respectively.
For the molecule `O=C(Nc1ccc(OS(=O)(=O)c2ccc(F)cc2)cc1)c1ccc(Cl)cc1`, the growth was 107% in the test with DU-145 prostate; 81.1% with K-562 leukemia; 96.9% with MALME-3M melanoma; 104% in the test with MDA-MB-231 breast; 109% with RXF 393 renal; 101% with SF-268 CNS. For the same molecule, the growth in the test on SF-295 CNS is 105%; with SF-539 CNS, 108%; in the test with UACC-257 melanoma, 100%; with M14 melanoma it was 98%; with HCT-15 colon, 89.9%; in the test on HT29 colon, 80.1%. The growth in the test with SNB-75 CNS was 114%; with SNB-19 CNS, 99.4%; in the test with U251 CNS, 100%; in the test with PC-3 prostate, 91.8%; in the test on SK-MEL-5 melanoma, 90.8%; in the test on UACC-62 melanoma, 96%. For the same molecule, the growth was 98.7% with LOX IMVI melanoma and 107% in the test on SK-MEL-28 melanoma.
For the molecule `N#C/C(=C\c1ccc(F)cc1)n1nc2cccc(F)c2n1`, the growth was 37.6% in the test with DU-145 prostate; 13.3% in the test with K-562 leukemia; 52.9% in the test with MALME-3M melanoma; 49% in the test with MDA-MB-231 breast; 12.8% in the test with RXF 393 renal; 71.4% with SF-268 CNS. Moreover, the growth is 76.1% with SF-295 CNS; 7.78% (active) in the test with SF-539 CNS; 61% with UACC-257 melanoma; 25.8% with M14 melanoma; 30.6% in the test with HCT-15 colon; 25.6% in the test on HT29 colon. For the same molecule, the growth with SNB-75 CNS was 0.195% (active); in the test with SNB-19 CNS, 63.6%; in the test on U251 CNS, 28.1%; in the test on PC-3 prostate, 53.7%; in the test with SK-MEL-5 melanoma it was 73%; in the test with UACC-62 melanoma, 45.7%. For the same molecule, the growth is 20.6% with LOX IMVI melanoma and 53.2% in the test with SK-MEL-28 melanoma.
On to `Cc1ccc(C(=O)NN2C(=O)CSC2c2cccc([N+](=O)[O-])c2)cn1` (stereo not given), for which the growth with DU-145 prostate was 107%; in the test with K-562 leukemia it was 98.9%; with MALME-3M melanoma, 111%; in the test with MDA-MB-231 breast it was 96.6%; in the test with RXF 393 renal it was 82.8%; in the test on SF-268 CNS it was 104%. Besides, the growth in the test with SF-295 CNS is 99.4%; with SF-539 CNS, 106%; with UACC-257 melanoma it was 75.8%; with M14 melanoma it was 96.4%; with HCT-15 colon it was 109%; with HT29 colon it was 104%. In addition, the growth is 84.6% in the test with SNB-75 CNS; 93.2% with SNB-19 CNS; 95.6% in the test on U251 CNS; 86.6% in the test on PC-3 prostate; 104% in the test on SK-MEL-5 melanoma; 98.1% with UACC-62 melanoma. Further, the growth is 90% in the test with LOX IMVI melanoma and 124% with SK-MEL-28 melanoma.
